# Screening data deposited in PubChem by National Center for Advancing Translational Sciences (NCATS).
# Hits are enriched below; roughly 5.4% of the tested compounds scored in any of these assays.
# HPGD inh – inhibitors of human 15-hydroxyprostaglandin dehydrogenase (HPGD) | purified HPGD, NADH fluorescence kinetic, PGE2 substrate | P15428 | Potency, µM, most hits filed as inhibitors | AID 894 | 150,000 tested, 4.3% active; active means well fitted inhibition curve with a large enough effect, not every such curve was filed as active; inconclusive means small, poorly fitted or top-dose-only effect, or another doubt; inactive means no such curve, though single readings can be large or run the other way
# Target sequence (P15428 whole entry, looked up): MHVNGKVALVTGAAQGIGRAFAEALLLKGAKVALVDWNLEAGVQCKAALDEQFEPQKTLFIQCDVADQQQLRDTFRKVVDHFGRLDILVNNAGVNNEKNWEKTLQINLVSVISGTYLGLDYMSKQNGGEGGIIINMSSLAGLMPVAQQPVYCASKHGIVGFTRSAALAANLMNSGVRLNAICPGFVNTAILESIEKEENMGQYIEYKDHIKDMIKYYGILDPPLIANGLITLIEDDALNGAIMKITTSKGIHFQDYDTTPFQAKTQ
#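 NADH formation kinetics: reaction with 30 uM PGE2 and 1 mM NAD+ (final), 20 nM enzyme, Tris-HCl pH 8 with Tween 20, after 15 min compound preincubation at room temperature. Fluorescence change, last versus first of five reads.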
# IMPase Li inh – cell-permeable IMPase inhibitors with lithium potentiation | CHO-M1 cells, IP1 TR-FRET (IP-One), carbachol + lithium | Potency, µM (top dose mostly 59.4 µM), most hits filed as inhibitors | 210,000 tested, 0.35% active | AID 1457;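 further: IP1 builds up when IMPase is blocked and the TR-FRET signal falls; nearly all actives have a fitted effect of over 50% in size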
#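 CHO-M1, 2000 cells/well, 16–30 h culture; cpd + low Li+, 30 min 37C; lysis with d2-IP1/Eu-anti-IP1 Ab, 10 min RT; TR-FRET 665/620 ratio and 620 channel; AC50 via Hill.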
# IMPase cell inh – cell-permeable inhibitors of inositol monophosphatase (IMPase) | P97697 | CHO-M1 cells, IP1 accumulation, HTRF TR-FRET ratio | inhibition (IP1 accumulation), % at 46.1 µM | 120,000 tested, under 10 active | AID 901; active means well fitted curve in the direction sought with a large enough effect in the signal ratio, not every such curve was filed as active; inconclusive means small, poorly fitted or top-dose-only effect, or a change in a side signal; inactive means no such curve, though single readings can be large or run the other way; the % refers to the signal ratio;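 further: cells stimulated with carbachol in lithium chloride buffer; higher means more IMPase inhibition seen as more IP1 and lower FRET ratio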
# Target sequence (P97697 whole entry, looked up): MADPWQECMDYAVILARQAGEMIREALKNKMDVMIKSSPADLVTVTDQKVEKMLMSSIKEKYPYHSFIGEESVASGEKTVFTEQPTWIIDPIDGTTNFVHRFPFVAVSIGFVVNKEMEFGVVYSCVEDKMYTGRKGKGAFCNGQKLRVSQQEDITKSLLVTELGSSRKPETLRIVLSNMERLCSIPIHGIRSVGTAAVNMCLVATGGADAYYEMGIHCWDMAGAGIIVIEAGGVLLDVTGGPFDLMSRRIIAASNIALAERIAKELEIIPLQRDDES
#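 Seeded CHO-M1 cells were dosed with compound at up to 46 uM, stimulated with carbachol for 30 min, then lysed in IP-One detection reagents. Higher IP1 lowers the TR-FRET signal.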
# ALOX15B inhib – 15-hLO-2 (ALOX15B) enzyme inhibition; purified 15hLO-2, xylenol orange hydroperoxide absorbance; Potency, µM (titrated, usually from 57.1 µM), hits mostly inhibitors; 110,000 tested, 0.56% active; AID 881; further: nearly all actives have a fitted effect of over 60% in size
#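 Enzyme 50 nM, AA 45 uM, 25 mM Hepes pH 7.5 + 0.01% Triton X-100; cpd preinc 15 min RT, rxn 90 min RT; stop/detect with 200 uM XO + 300 uM Fe(II) in 50 mM H2SO4, 30 min; A573/A405.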
# ALOX12 inhib – inhibitors of human 12-lipoxygenase (ALOX12). P18054. AID 1452. purified 12-hLO, xylenol orange hydroperoxide absorbance. Potency, µM (highest dose often 57.1 µM), usual class: inhibitors. 150,000 tested, 0.12% active; further: nearly all actives have a fitted effect of over 55% in size
#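 Hydroperoxide formation by human 12-lipoxygenase from 40 uM arachidonic acid was followed colorimetrically via ferric-xylenol orange complex, using the 573/405 nm absorbance ratio. Enzyme concentration was 150 nM, with 30 min reaction at room temperature.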
# PNC inhibitor – blocks assembly of the perinucleolar compartment; PC3M PTB-GFP, PNC prevalence imaging, 16 h; active compounds read low; activity change (PNC), negative = inhibition, % at 10 µM; 140,000 tested, 3.1% active; AID 2417;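 active means readout at or below -70, meaning at least 70% loss of cells showing the perinucleolar compartment, a nuclear body marking cancer cells; inconclusive means readout between -30 and a set limit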
#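 PC3M cells stably expressing PTB-GFP, 750–1000 cells/well, treated 16 h at 37 °C with compound (23 nl of library stock), in duplicate. After paraformaldehyde fixation and Hoechst stain, imaged at 20x; PNC prevalence scored by image analysis.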
# A number is an active result; n = inactive; u = inconclusive; x = no result given; [ ] = remark or other dose. Unless noted, the call rests on the fitted dose curve; in most records, active means well fitted curve in the direction sought with a large enough effect; inconclusive means small, poorly fitted or top-dose-only effect, or another doubt; inactive means no such curve, though single readings can be large; an effect the other way counts as inactive or inconclusive.
SMILES,HPGD inh,IMPase Li inh,IMPase cell inh,ALOX15B inhib,ALOX12 inhib,PNC inhibitor
Cc1ccccc1NC(=O)CSCC(=O)Nc1ccccc1C,18µM,n,n,n,u,n
S=C(c1ccc(-c2cccc(Cl)c2)o1)N1CCOCC1,22µM,n,n,n,n,n
CCCC(c1cc(C(C)(C)C)c(O)cc1C)c1cc(C(C)(C)C)c(O)cc1C,n,n,x,n[11.4 µM],n[11.4 µM],x
COC(=O)[C@H](Cc1ccccc1)NC(=O)O[C@@H]1C(=O)c2cc(OC)ccc2O[C@H]1c1cccc(OC)c1,n,n,x,x,x,x
CC1CCCCN1C(=O)CSc1nnc(-c2cccnc2)n1C1CCCCC1 (centres undefined),25µM,n,n,n,n,n
Cc1nn(Cc2ccccc2Cl)c(C)c1N,n,n,n,n,n,n
Cn1cc(-c2nc3cnc(N4CCNCC4)nc3n(C)c2=O)c2ccccc21,x,n,x,n,x,x
O=S(=O)(NC1CCCC1)c1ccc(S(=O)(=O)NC2CCCC2)cc1,n,n,n,n,n,u
Cc1ccc(S(=O)(=O)N[C@H](C(=O)Oc2ccc3c(C(F)(F)F)cc(=O)oc3c2)c2ccccc2)cc1,u,n,n,u,n,n
NC(=O)c1cc[n+](CC2=C(C(=O)O)N3C(=O)[C@@H](NC(=O)[C@H](c4ccccc4)S(=O)(=O)[O-])[C@@H]3SC2)cc1,n,n,n,n,n,x
Cn1c(-c2sc3cc(C(F)(F)F)cnc3c2-c2ccccn2)n[nH]c1=S,x,n,x,x,x,x
O=C(CCC(=O)N(CC(=O)NC1CCCC1)C1CCCC1)Nc1ccccn1,n,n,n,n,n,n
Cc1ccc(C(=O)N2CCC(C(N)=O)CC2)cc1C,n,n,n,n,n,n
COc1ccc(-c2cc(C(F)(F)F)n3nc(C(=O)O)c(Cl)c3n2)cc1OC,x,x,n,x,x,x
S=C(NCCN1CCOCC1)Nc1cccc(Cl)c1,n,n,x,x,n,n
Clc1ccc(/C=C\c2nc(Cl)c(-c3ccc(Cl)cc3)c(Cl)n2)cc1,n,n,x,n[11.4 µM],n[11.4 µM],x
O=C(O)/C=C\C(=O)Nc1ncn[nH]1,n,n,x,n[11.4 µM],n[11.4 µM],x
COc1ccc(C(=O)Oc2cc3c4c(c2)C(C)=CC(C)(C)N4C(=O)C3=O)cc1OC,32µM,n,n,x,n,n
Oc1ccc(O)c(-c2cnns2)c1,1.4µM,n,x,x,n,n
O=C(CSc1nc2ccccc2c(=O)[nH]1)c1ccc(O)cc1O,x,n,x,x,x,x
CC1CC(C)CN(C(=O)c2ccc3c(=O)n(Cc4ccc5c(c4)OCO5)c(=S)[nH]c3c2)C1 (centres undefined),16µM,n,n,n,n,u
Cc1nn(-c2cccc3cccnc23)c(=O)c2ccccc12,n,n,n,n,n,n
O=C(CCCC(=O)N(CC(=O)NC1CCCC1)C1CCCC1)Nc1ccccn1,n,n,n,n,n,-123.3
CCOC(=O)C1OC1c1ccccc1 (centres undefined),n,n,x,n,n,x
C/C(=N\N=C1\NC(=O)CC(C(=O)O)S1)c1cccs1 (centres undefined),n,n,n,n,n,-106
SMILES,HPGD inh,IMPase Li inh,IMPase cell inh,ALOX15B inhib,ALOX12 inhib,PNC inhibitor
O=C(OCc1nnc(-c2ccccc2)o1)c1cccnc1Cl,x,n,x,x,x,x
CCOC(=O)c1c(C)[nH]c(C(=O)COC(=O)CSC)c1C,n,n,n,n,n,-85
CCN(CC)S(=O)(=O)c1ccc(NC2=NS(=O)(=O)c3ccccc32)cc1,n,n,n,n,n,n
Cc1cc(=O)c2ccc3ccccc3c2[nH]1,u,n,n,n,n,n
FC(F)(F)c1nc(=S)c2ccccc2[nH]1,x,3.16µM,x,x,x,x
c1cc2c(cc1C(N1CCNCC1)N1CCNCC1)OCO2,n,n,x,n[11.4 µM],n[11.4 µM],x
CC(C)NC(=O)CSc1nc(N)c(NC(=O)c2ccccc2F)c(=O)[nH]1,n,n,x,x,n,-91
CN(C)/C=N/c1cnc(C(=O)c2ccc(Cl)cc2)n1C,16µM,n,n,n,n,n
CC(C)CC(=O)NC(NC(=S)Nc1sc2c(c1C#N)CCCC2)C(Cl)(Cl)Cl (centres undefined),14µM,n,n,u,u,n
C=CCNC(=O)CCCOc1cc(C)ccc1C,14µM,n,n,n,n,n
COc1cc(C(c2sc3nc(C)nn3c2O)N2CCc3ccccc3C2)cc(OC)c1OC (centres undefined),n,n,n,n,n,u
COc1ccc(N2CCN(CCNC(=O)c3ccc4c(c3)[nH]c(=S)n3c5ccccc5nc43)CC2)cc1,x,14µM,x,x,x,x
O=C(NCCN1CCCCC1)c1ccc2c(c1)OCCO2,8.9µM,n,n,n,n,n
Cc1ccccc1OCCCC(=O)NCc1ccco1,25µM,n,n,n,n,n
COc1ccc(-c2noc(CCC(=O)NC3CCCCC3)n2)cc1OC,35.5µM,n,n,n,n,n
O=C(c1ccc2c3c(cccc13)CC2)N1CCOCC1,11.2µM,n,n,u,n,n
Cc1cc(C)n2nc(SCN3C(=O)c4ccccc4C3=O)nc2n1,22µM,13µM,n,n,n,n
Cc1cc(C)n2nc(SCC(=O)N(C)C)nc2n1,n,n,n,n,n,u
CCOc1ccc(OCc2ccc(C(=O)N3CCOCC3)cc2)cc1,16µM,n,n,x,n,n
CCc1ccc2oc(-c3cc(N)ccc3O)nc2c1,n,n,n[1.84 µM],u,n,n
O=S(=O)(Nc1nc2ccccc2nc1Nc1ccccc1Br)c1ccccc1,x,x,n,x,x,x
Cn1c(=O)c2c(nc(NCc3ccccc3)n2Cc2ccc(Cl)c(Cl)c2)n(C)c1=O,x,x,n,x,x,x
COc1ccc(NC2=NCC(=O)N2c2ccccc2F)c(OC)c1,n,n,n,n,n,n
C(=C\c1ccco1)/C=N/n1cnnc1,32µM,n,n,n,n,u
O=[N+]([O-])c1ccccc1/C=N/n1c(C2CCCCC2)n[nH]c1=S,16µM,n,n,x,n,n
SMILES,HPGD inh,IMPase Li inh,IMPase cell inh,ALOX15B inhib,ALOX12 inhib,PNC inhibitor
CCOC(=O)c1sc(NC(=O)CSc2nnc(Cc3ccccc3)o2)c(C#N)c1C,2µM,n,n,u,n,n
CCNc1nc2ccccc2[nH]1,n,n,n,n,n,-109
CCOC(=O)c1cc(-c2ccccc2)sc1NC(=O)C(C)(C)C,u,n,u,n,n,n
COc1ccc(-c2cc(=O)oc3c(C)c(OCc4nn[nH]n4)ccc23)cc1,u,n,n,n,n,n
Cc1cccc2sc(N(CCCN(C)C)C(=O)c3nc4ccccc4s3)nc12,u,n,x,x,n,-118
N#CCc1ccccc1[N+](=O)[O-],8.9µM,n,x,n,n,x
C[N+](C)(C)CCOP(=O)([O-])OP(=O)(O)OCC1OC(n2ccc(N)nc2=O)C(O)C1O (centres undefined),n,n,x,n,n,x
